Compound activity from PubChem BioAssay.
AGP1 TOR yeast = modulators of TOR pathway AGP1-GFP in S. cerevisiae. GFP response vs DMSO, % at 10 µM. AID 2066. S. cerevisiae AGP1-GFP multiplex flow cytometry, 3 h; GFP as percent of DMSO wells. 320,000 compounds, 0.02% hits;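 active = GFP response relative to DMSO above a set limit, near screen average plus 3 SD, cut at about 150% in these data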;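 note: median GFP channel fluorescence of the gated AGP1 strain per well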
CIT2-GFP yeast = yeast TOR pathway CIT2-GFP modulation; AID 2029; 320,000 compounds, 0.065% hits; GFP response vs DMSO, % at 10 µM; S. cerevisiae CIT2-GFP strain, flow cytometry, 3 h; 100 means same as DMSO wells;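 active = GFP response relative to DMSO above a set limit, near the screen mean plus 3 SD, cut at about 150% in these data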;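 note: ratio of well median GFP fluorescence to mean of DMSO wells on the plate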
MEP2-GFP yeast = modulators of TOR pathway MEP2-GFP in S. cerevisiae. S. cerevisiae MEP2-GFP strain, flow cytometry GFP, 3 h; 100% = DMSO control level. 330,000 compounds, 0.51% hits. GFP response vs DMSO, % at 10 µM;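 active = GFP response versus DMSO above a set limit, roughly screen mean plus 3 SD, cut at about 180% in these data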;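 note: median GFP fluorescence of the barcode-gated MEP2-GFP cells per well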
RPL19A-GFP yeast = alters RPL19A-GFP fluorescence in TOR pathway yeast screen; AID 2025; 330,000 compounds, 0.3% hits; percent response vs DMSO, % at 10 µM; S. cerevisiae RPL19A-GFP strain, flow cytometry, 3 h; hits give low values;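 active = percent response vs DMSO below 50%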;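 note: median channel GFP fluorescence of the barcoded RPL19A-GFP strain; lower means less RPL19A-GFP as with rapamycin TOR inhibition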
LAP4 TOR yeast = alters LAP4-GFP fluorescence in TOR pathway yeast screen; 320,000 compounds, 0.34% hits; GFP response vs DMSO, % at 10 µM; S. cerevisiae LAP4-GFP multiplex, flow cytometry GFP, 3 h; median GFP as percent of DMSO wells;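 active = GFP response vs DMSO above a set limit, about the screen mean plus 3 SD, cut at about 150% in these data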
LAP4-GFP pick2 = yeast LAP4-GFP modulation, second cherry pick | shares compounds with LAP4 TOR yeast | S. cerevisiae LAP4-GFP strain, flow cytometry GFP, 3 h | GFP response vs DMSO, % at 10 µM | 590 compounds, 20% hits | AID 2621;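 active = GFP signal as percent of the solvent control above about 150%, meaning raised reporter expression, limit read from the data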
MEP2 cherry2 = reconfirmed MEP2-GFP TOR pathway modulator in yeast; shares compounds with LAP4 TOR yeast; AID 2622; 590 compounds, 10% hits; S. cerevisiae MEP2-GFP strain, flow cytometry GFP, 3 h; GFP response vs DMSO, % at 10 µM;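 active = GFP signal above 150% of the solvent control wells, that is a rise of more than half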;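 note: median channel GFP fluorescence of all gated yeast cells per well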
RPL19A-GFP pick2 = yeast RPL19A-GFP TOR reporter modulation, second cherry pick | shares compounds with LAP4 TOR yeast | S. cerevisiae RPL19A-GFP strain, flow cytometry GFP, 3 h; hits give low values; 100% means same as DMSO wells | GFP response vs DMSO, % at 10 µM | 590 compounds, 3% hits | AID 2623;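 active = under 65% GFP response relative to DMSO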;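 note: median GFP channel fluorescence per well over the all cells gate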
CIT2-GFP pick2 = yeast CIT2-GFP TOR reporter modulation, second cherry pick; shares compounds with LAP4 TOR yeast; S. cerevisiae CIT2-GFP strain, flow cytometry GFP, 3 h; DMSO control wells read 100%; GFP response vs DMSO, % at 10 µM; 590 compounds, 8% hits;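 active = GFP response vs DMSO above about 150%, limit read from the data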;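 note: median green fluorescence per well over all gated yeast cells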
AGP1 GFP CP2 = second confirmation of modulators of TOR reporter AGP1-GFP in yeast | 590 tested, under 10 active | shares compounds with LAP4 TOR yeast | percent response vs DMSO, % at 10 µM | S. cerevisiae AGP1-GFP strain, flow cytometry GFP, 3 h;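 active = over 150 percent of DMSO response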;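 note: median GFP channel fluorescence over all cells without mother daughter split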
Yeast autofluor = counter-screen for compound autofluorescence in yeast s288c cells | AID 2757 | S. cerevisiae s288c, 520 nm autofluorescence, flow cytometry, 3 h; hits give high values; zero means same as solvent-only cells | fluorescence change (kMESF span) at 33 µM | 610 tested, under 10 active | shares compounds with LAP4 TOR yeast;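 active = fluorescence span over the dose series, or activity score, above about 33, limit read from the data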
s288c autofl DR = TOR screen hit shows autofluorescence in yeast s288c | shares compounds with LAP4 TOR yeast | S. cerevisiae s288c parental, compound autofluorescence, flow cytometry, 3 h | fluorescence change (span) at 33 µM | 110 tested, under 10 active | AID 488829;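 active = fluorescence change span, or the activity score built from it, above 25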
TORC1 bypass gr = wildtype yeast growth loss with TORC1 bypass cells unaffected; growth rating (0-3) at 30 µM; S. cerevisiae BY4741 spot growth rating, 48-72 h; hits give low values; AID 504456; 120 tested, under 10 active; shares compounds with LAP4 TOR yeast;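 active = growth rating at most 1 for wild type yeast while the TORC1 bypass strain still grows fully, rated 3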
Each line names hits and unclear results; the compound was inactive in the other large screens (follow-up assays come after a bar, where shown). This is a sample that favours compounds with a hit; in the whole collection about 0.92% have one here.

COc1ccc(CNC(=O)c2nccnc2CO)cc1	none
CCCCc1ccc(/C=C2/C(=O)ON=C2c2ccccc2)s1	none | LAP4-GFP pick2 inactive | MEP2 cherry2 inactive | RPL19A-GFP pick2 inactive | CIT2-GFP pick2 inactive | AGP1 GFP CP2 inactive | Yeast autofluor inactive
CNc1nc(N)c([N+](=O)[O-])c(NC2CCCCC2)n1	none | s288c autofl DR inactive | TORC1 bypass gr inactive
COc1cc(/C=C2\C(=O)ON=C2c2ccccc2)cc(Cl)c1O	none
CC(C)CNc1nc(N)c([N+](=O)[O-])c(NC2CCCCC2)n1	none
CCCN1C2CCCC1CC(NC(=O)c1cc(OC)c(OC)c(OC)c1)C2 (stereo unspecified)	none
NS(=O)(=O)c1ccc(N2N=C(c3ccccc3)CC2c2ccccc2)cc1 (stereo unspecified)	none
O=C(NNC(=S)NC(=O)C12CC3CC(CC(C3)C1)C2)c1ccncc1	LAP4 TOR yeast 182 (no result: CIT2-GFP yeast) | Yeast autofluor inactive
COc1cccc(C(C(=O)NCc2ccccc2)N(C(=O)c2csnn2)C2CC2)c1 (stereo unspecified)	none
O=C(CSc1nnc(NC(=O)c2cccc(Cl)c2)s1)NCC1CCCO1 (stereo unspecified)	none
CNc1nc(N)c([N+](=O)[O-])c(Nc2ccc(OC)cc2)n1	none (no result: AGP1 TOR yeast, CIT2-GFP yeast, MEP2-GFP yeast, RPL19A-GFP yeast, LAP4 TOR yeast) | s288c autofl DR inactive | TORC1 bypass gr inactive
CC(=O)[C@]1(O)Cc2c(O)c3c(c(O)c2[C@@H](O[C@H]2C[C@H](N)[C@H](O)[C@H](C)O2)C1)C(=O)c1ccccc1C3=O	LAP4 TOR yeast 152 | LAP4-GFP pick2 151 | MEP2 cherry2 153 | RPL19A-GFP pick2 inactive | CIT2-GFP pick2 inactive | AGP1 GFP CP2 inactive | Yeast autofluor inactive
CCN(CC)S(=O)(=O)c1ccc(NC(=O)c2ccc(N3CCCC3=O)cc2)cc1	none
O=C1C(Cl)=C(N2CCN(Cc3ccccc3)CC2)C(=O)N1c1ccccc1	none | Yeast autofluor inactive
O=c1cc(C(F)(F)F)[nH]c2ccc(OC(F)(F)F)cc12	none | LAP4-GFP pick2 inactive | MEP2 cherry2 inactive | RPL19A-GFP pick2 inactive | CIT2-GFP pick2 inactive | AGP1 GFP CP2 inactive
Cc1ccc(/C=c2\sc3nc(-c4cccs4)nn3c2=O)o1	LAP4 TOR yeast 174 | Yeast autofluor inactive
CN(CC(=O)NCCc1ccccc1)S(=O)(=O)c1cccs1	none
CCOC(=O)c1cnc2c(-c3ccccc3)c(C)nn2c1N	none
O=C(Oc1oc(-c2ccco2)nc1C=Nc1ccc(Cl)cc1)c1ccco1	LAP4 TOR yeast 230 | Yeast autofluor inactive
CNc1nc(N)c([N+](=O)[O-])c(NCc2ccccc2)n1	none | s288c autofl DR inactive | TORC1 bypass gr inactive
CSc1nnc(-c2cc3c(s2)-c2ccccc2CC3)o1	LAP4 TOR yeast 151 | LAP4-GFP pick2 inactive | MEP2 cherry2 inactive | RPL19A-GFP pick2 inactive | CIT2-GFP pick2 inactive | AGP1 GFP CP2 inactive
O=[N+]([O-])c1c(NC2CCCCC2)nc(NCc2ccccc2)nc1N1CCOCC1	none (no result: AGP1 TOR yeast, CIT2-GFP yeast, MEP2-GFP yeast, RPL19A-GFP yeast, LAP4 TOR yeast) | TORC1 bypass gr inactive
O=S(=O)(c1ccc(-c2nnco2)cc1)N1CCCCC1	none
O=[N+]([O-])c1cc(S(=O)(=O)C(F)(F)F)ccc1Sc1nc2ccccc2s1	LAP4 TOR yeast 159 | Yeast autofluor inactive | s288c autofl DR inactive | TORC1 bypass gr inactive
Cc1ccc(C(=O)Nc2ccc(NC(=O)c3ccco3)c(C)c2)cc1	none
CCN(CC(=O)Nc1c(F)cccc1F)C(=O)COc1cccc2c1OC(C)(C)C2	LAP4 TOR yeast 185 | LAP4-GFP pick2 inactive | MEP2 cherry2 inactive | RPL19A-GFP pick2 inactive | CIT2-GFP pick2 inactive | AGP1 GFP CP2 inactive
O=c1n(-c2ccccc2)c(=O)n2n1CC(O)C2	none
CN(C)S(=O)(=O)c1cccc(C(=O)Nc2ccccc2C(=O)NC2CC2)c1	LAP4 TOR yeast 152 | LAP4-GFP pick2 inactive | MEP2 cherry2 inactive | RPL19A-GFP pick2 inactive | CIT2-GFP pick2 inactive | AGP1 GFP CP2 inactive
COc1cccc(NC(=S)N2CCn3c(nc4ccccc43)C2)c1	none
CC1CCCC(NC(=O)CN(C)CC(=O)Nc2cccc(F)c2)C1C (stereo unspecified)	LAP4 TOR yeast 172 | LAP4-GFP pick2 inactive | MEP2 cherry2 inactive | RPL19A-GFP pick2 inactive | CIT2-GFP pick2 inactive | AGP1 GFP CP2 inactive
CC1(C)CC(=O)C(C#N)=C(NCCCO)C1	none
COc1cccc(/C=C/C(=O)NNC(=O)c2ccccc2)c1OC	none
c1ccc(-c2cccc(-c3ccccn3)n2)nc1	LAP4 TOR yeast 319 | Yeast autofluor inactive | s288c autofl DR inactive | TORC1 bypass gr inactive
COc1cccc(C2Nc3ccccc3NC3=C2C(=O)CC(C)(C)C3)c1OC (stereo unspecified)	none
CN(c1ccccc1)c1ccc(/C=C/[N+](=O)[O-])cc1	LAP4 TOR yeast 154 | LAP4-GFP pick2 inactive | MEP2 cherry2 inactive | RPL19A-GFP pick2 inactive | CIT2-GFP pick2 inactive | AGP1 GFP CP2 inactive
Cn1nc(C(=O)OCC(=O)Nc2sccc2C(N)=O)c2ccccc2c1=O	none
COc1ccc(S(=O)(=O)N2c3ccccc3NC(=O)CC2C)cc1 (stereo unspecified)	none
Cc1noc(C)c1NC(=O)Nc1cccc2c1O[C@H](CN(C)S(=O)(=O)c1cn(C)cn1)[C@@H](C)CN([C@H](C)CO)C2=O	none
CC(C)CNC(=S)N1CCC(C(=O)c2ccc3c(c2)OCCO3)CC1	none
